Screening results as filed in PubChem.
The entries come from a sample that favours hits as a whole.
Dicer processing: blocks human Dicer maturation of pre-miR-21 | cat-ELCCA pre-miR-21 Dicer processing, chemiluminescence; active compounds read high | z-score at 25 µM | AID 1347074 | 47,000 compounds, 6% hits | Q9UPY3; in the data active = z-score above about 3, passing the limit was not always enough;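 note: higher signal means more uncleaved substrate so more Dicer inhibition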
Large screens that a line does not name were inactive.

COc1ccc(C2SCCN2S(=O)(=O)c2cccc(C)c2)cc1 (centres undefined)	Dicer processing 6.2
Cc1cc(C)nc(SCCC(=O)O)n1	Dicer processing 3.2
Cc1ccc(C(=O)Nc2cc(C#N)c3sc4ccccc4n3c2=O)cc1	Dicer processing 4.8
C=CCN1C(=O)C2(/C(=C(/O)c3ccc(Cl)cc3)C(=O)C(=O)N2CCOC)c2ccccc21 (centres undefined)	none
CC1CCN(C(=O)CCSc2nc(-c3ccco3)cc(C(F)(F)F)n2)CC1	none
CCc1nc(SCC(=O)c2ccc(O)c(O)c2)n[nH]1	none
CC(C)(C)SCCNC(=O)/C=C/c1ccccc1	none
Nc1ccccc1Sc1nc2cc(Cl)ccc2s1	none
O=C(Cn1nnc(-c2ccccc2C(F)(F)F)n1)NNS(=O)(=O)c1cccc(Cl)c1	none
CSCCC1Oc2ccccc2C2CC(c3cc(C)ccc3O)=NN12 (centres undefined)	none
COc1cc2nc(NC(=O)c3ccc(C(C)(C)C)cc3)sc(=O)c2cc1OC	none
CCCCC(=O)N(c1ccc2oc(=O)sc2c1)S(=O)(=O)c1ccc(C(=O)O)cc1	none
Cc1cc2n(n1)C(c1ccc(O)c(O)c1)Nc1c(C)cccc1-2 (centres undefined)	none
Cc1noc(C)c1CSc1nnc(C)c(=O)[nH]1	none
COc1cc2nc(NC(=O)c3ccco3)sc(=O)c2cc1OC	none
OC(CN1CCCC1)Cn1c2ccc(Cl)cc2c2cc(Cl)ccc21 (centres undefined)	none
Cc1cccn2c(=O)c(NC(=O)c3ccc(C(C)(C)C)cc3)cnc12	none
COc1ccc(C2Nc3ccccc3-c3cc(C)nn32)cc1O (centres undefined)	Dicer processing 3.63
CCN1CCCC(OC(=O)C(c2ccccc2)c2ccccc2)C1 (centres undefined)	none
COc1ccc(C2/C(=C(\O)c3ccc(F)cc3)C(=O)C(=O)N2c2nnc(C)s2)cc1OC (centres undefined)	none
COc1ccc(/C(O)=C2/C(=O)C(=O)N(CC3CCCO3)C23C(=O)N(C)c2ccccc23)cc1C (centres undefined)	none
CN(C)c1ccc(C(C[N+](=O)[O-])c2c(N)n(C)c(=O)n(C)c2=O)c(F)c1C#N (centres undefined)	none
CS(=O)(=NS(=O)(=O)c1ccccc1C(F)(F)F)c1ccc(Cl)cc1 (centres undefined)	none
COc1ccccc1-c1nc(SCC(=O)c2ccccc2)n[nH]1	none
O=C(Nc1ccccc1)c1nnn(-c2cc(C(F)(F)F)cc(C(F)(F)F)c2)c1-c1ccccc1	none
COc1cccc(C(=O)CC2(O)C(=O)N(CCc3ccccc3)c3ccc(Br)cc32)c1 (centres undefined)	none
Cc1ccc2nc(NC3=NCN(Cc4ccc5c(c4)OCO5)CN3)nc(C)c2c1	none
CNC(=O)C(Sc1nnc(NC(=O)c2ccc(Cl)cc2)s1)C(C)=O (centres undefined)	none
Cc1cc(OCC(=O)c2ccc(C(F)(F)F)cc2)n2cnnc2n1	none
O=C1C2C3c4ccccc4C(c4ccccc43)C2C(=O)N1c1ccccc1 (centres undefined)	none
CC[n+]1c(C)n(-c2ccccc2)c2ccccc21	Dicer processing 10
O=C1CC(C(=O)Nc2ccc(Br)cc2)n2c(nc3ccccc32)N1 (centres undefined)	Dicer processing 5.1
CCOc1ccc(S(=O)(=O)N2CN3CCN(C3)C2)cc1	Dicer processing 3.25
CS(=O)(=O)Nc1nc2n(n1)C(c1ccc(F)cc1)C=C(c1ccc(Cl)cc1)N2 (centres undefined)	none
O=C1OC2(CCCCC2)OC(=O)C1=Cc1ccoc1	none
O=C(COC(=O)c1ccccc1-c1ccccc1)c1ccccc1	none
CSC(=CC(=O)c1cccc(Cl)c1F)SC	none
CNC(=S)Nc1c(C)n(C)n(-c2ccccc2)c1=O	none
CCOC(=O)c1nn(-c2ccccc2)c(=N)c(C#N)c1C	none
Cc1[nH]n(-c2ccccc2)c(=O)c1N=Nc1ccc(N2CCCCC2)cc1	Dicer processing 3.6
CC(CC(=O)O)CC(=O)Nc1ccccn1 (centres undefined)	none
COc1ccccc1C1Nc2c(C)cccc2-c2cc(C)nn21 (centres undefined)	Dicer processing 3.9
C=CCN1C(=O)C2(/C(=C(/O)c3ccc(OCC)cc3)C(=O)C(=O)N2CCN(C)C)c2ccccc21 (centres undefined)	none
COc1ccc(-c2nc(S(=O)(=O)c3ccccc3)c(N3CCCCC3)o2)cc1OC	none
O=C(O)CCCNc1nc(Cl)nc(N2CCCCC2)n1	Dicer processing 5.7
NC(=O)C1CCN(C(=O)Nc2cc3ccccc3s2)CC1	none
O=C1CC[C@@H](C(=O)N2CSC[C@H]2C(=O)O)N1	none
CC(C)S(=O)(=O)c1csc(C(=O)N/N=C/c2ccccc2)c1-n1cccc1	none
Cc1ccccc1OC1C(=O)N(CC2CCCO2)C1c1ccc2c(c1)OCO2 (centres undefined)	none
O=S(=O)(c1ccc2ccccc2c1)N(CC(O)COCc1ccco1)c1ccccc1 (centres undefined)	none
CCCCN1C(=O)C2(/C(=C(/O)c3ccc(C)cc3)C(=O)C(=O)N2CCCOC)c2ccccc21 (centres undefined)	Dicer processing 5.1
Cc1nnc(NC(=O)CCCC(=O)O)s1	Dicer processing 3.73
c1cc(-c2nc3ccccc3o2)nc(-c2nc3ccccc3o2)c1	none
COc1ccc(CNc2nc3c(C)cc(C)cc3s2)cc1OC	none
O=C(C1CC(c2c(F)cccc2Cl)=NO1)N1CCCCC1 (centres undefined)	none
O=C(C=C1SCCS1)c1cccs1	none
Nc1ccc(C(=O)OCCCc2nc3ccc(N)cc3[nH]2)cc1	none
COc1ccc(N2C(=S)SC3CS(=O)(=O)CC32C)cc1 (centres undefined)	none
COc1ccc(-c2n[nH]c(C)c2-c2ccc(F)cc2)c(O)c1	none
COc1ccc(C2CC(=O)C3=C(C2)Nc2nc4ccccc4n2C3c2ccc(F)cc2)cc1 (centres undefined)	none
O=C(CCc1ccc(O)cc1)NNC(=S)Nc1ccc(Cl)c(Cl)c1	none
O=C(CSc1nc2ccccc2nc1N1CCOCC1)N1CCCc2ccccc21	Dicer processing 3.4
Cc1ccc(N2C(=O)CC3(CC(C(=O)OCc4ccccc4)=NN3)C2=O)cc1C (centres undefined)	none
Cc1nnc(Nc2cccc(Cl)c2C)s1	Dicer processing 3.4
Cc1nc(-c2ccc(-c3cccs3)s2)sc1-c1ccnn1C(=O)c1cccs1	none
CCOc1ccc(N2CC(O)=C(c3nc4ccccc4c(=O)[nH]3)C2=N)cc1	none
Cc1ccc(-c2c(C)c(-c3ccc(F)cc3)nc(N)c2C#N)o1	none
CCOC(=O)c1sc(SC)c2c1CCC=C2	none
Nc1cccc(-c2ccc(CO)o2)c1	none
CC(C)(C)c1cc2ncc(S(=O)(=O)c3ccc(Cl)cc3)c(N)n2n1	none
CCOC(=O)Nc1nc2ccc(C)cc2s1	none
O=C1CC(c2ccco2)CC2=C1C(c1cccnc1)n1c(nc3ccccc31)N2 (centres undefined)	none
CC(C)N1C(=O)C(O)(CC(=O)c2ccc(Cl)cc2)c2ccccc21 (centres undefined)	none
C/C(Nc1ccc([N+](=O)[O-])cc1)=C1/CCOC1=O	none
CCCOC(=O)CNc1n[nH]c(=O)[nH]c1=O	none
CSc1nc(-c2ccco2)nn1C(=O)c1ccccc1	Dicer processing 3.42
N/C(=N\OC(=O)c1ccc(OCC(F)(F)F)nc1)c1ccc(Cl)cc1	none
CN(C)c1ccc(-c2nc3n(n2)C(c2ccc(F)cc2)C2=C(CC(C)(C)CC2=O)N3)cc1 (centres undefined)	Dicer processing 4.63
COc1ccc(OC)c(Sc2ccc(Cl)cc2[N+](=O)[O-])c1	none
O=S(=O)(Nc1ccccc1N1CCOCC1)c1ccc(-c2ccccn2)s1	Dicer processing 4.8
COc1ccc(NC(=O)CC2SC(=O)NC2=O)cc1 (centres undefined)	none
O=C(C1=C(O)C(=O)N(CCCn2ccnc2)C1c1ccc(F)cc1)c1ccco1 (centres undefined)	none
O=C(O)c1ccc(N2C(=O)C3C4c5ccccc5C(c5ccccc54)C3C2=O)cc1Cl (centres undefined)	none
